From PubChem BioAssay
ClpP mod – qHTS Assay for Activators of ClpP; ATP-dependent Clp protease proteolytic subunit (Bacillus subtilis (strain 168)), P80244; purified B. subtilis ClpP, FRET peptide cleavage, 20 min; Potency, µM (series often up to 57.5 µM), inactives show top-dose activity change, negative = active; hit rate 1.9% among 340,000; active means well fitted falling curve with a large enough effect; inconclusive means small, poorly fitted or top-dose-only effect; inactive means no such curve, though single readings can be large or run the other way; further: potency means the concentration at half of the fitted maximal effect; the source files actives as falling curves though it sought activators and does not explain the sign; nearly all actives have a fitted effect of over 65% in size
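Purified B. subtilis ClpP, 10 microg/mL final in Tris/HCl pH8 with KCl, BSA, glycerol and Tween-20, cleaved an Abz/nitrotyrosine-quenched decapeptide. Fluorescence (ex 320, em 430) was read at 0 and 20 min at room temperature. Delta was normalized to 5.8 microM ADEP and DMSO/no-enzyme controls.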
AT treatment – potential ataxia-telangiectasia treatments restoring KAP-1 phosphorylation; Potency, µM (top dose mostly 57.5 µM), without a hit: top-dose activation, usual class: activators; AID 485349; hit rate 0.19% among 320,000; F2112 A-T fibroblasts, KAP-1 phosphorylation AlphaLISA; neocarzinostatin DNA damage 30 min before lysis; further: potency means the concentration at half of the fitted maximal effect; % of control where 0% means no effect; nearly all actives have a fitted effect of over 45% in size
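hTERT-immortalized A-T patient fibroblasts (F2112), 500 cells/well in OPTI-MEM, 1% FBS, got compounds for 60 min, then NCS for 30 min at 37C. Lysates were then assayed for phospho-KAP-1 by AlphaLISA (anti-pKAP1 donor, anti-KAP1 acceptor beads), 6 hr at 25C.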
TCR act – activates T cell receptor signaling; primary human leukocytes, anti-CD3, IL-2 HTRF, 48 h; Potency, µM (highest dose often 9.22 µM), without a hit: at the top dose activation of IL-2 secretion, actives largely listed as activators; 330,000 tested, under 10 active; further: % of control where 0% means no effect
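1) Mix primary human leukocytes, a-CD3 beads and compound. 2) Incubate 48 hr. 3) Add HTRF IL-2 reagents (a-IL-2-K, a-IL-2-d2).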
Mito fusion yeast – mitochondrial division inhibition or fusion activation; S. cerevisiae fusion-defective mutant growth rescue, CellTiterGlo 48 h; Potency, µM (highest dose often 46.1 µM), without a hit: top-dose growth rescue (activation), usual class: activators; hit rate 0.23% among 320,000; AID 485298; further: potency means the concentration at half of the fitted maximal effect; % of control where 0% means no effect; nearly all actives have a fitted effect of over 45% in size
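Read-out: ATP-based luminescence (CellTiterGlo, 10 min ambient) reporting growth of fusion-defective ts yeast after 48 hours at 37C on glycerol/ethanol YPEG medium in the presence of compound.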
Glioma ERSR ind – inducers of ER stress response in human glioma cells; hit rate 0.02% among 420,000; Potency, µM, without a hit: at the highest dose activation, hits mostly activators; U87-MG GRP78 promoter luciferase reporter, 16 h; further: potency means the concentration at half of the fitted maximal effect; series mostly up to about 76 µM; % of control where 0% means no effect; nearly all actives have a fitted effect of over 35% in size
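Stably transfected U87-MG human glioma cells carrying a GRP78-based luminescent sensor were seeded at 1000 cells/well, pin-dosed with compounds and incubated 16 h. Luciferase reagent was then added, and end-point luminescence was read after 10 min at room temperature.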
MBNL1 CUG block – MBNL1-poly(CUG) RNA binding inhibition | Q9NR56 | TR-FRET MBNL1-His/biotin-(CUG)12 binding, 665/545 ratio | Potency, µM (top dose mostly 57.5 µM), inactives show at the top dose activity change, negative = inhibition, usual class: inhibitors | hit rate 0.036% among 280,000 | AID 2675; active means well fitted inhibition curve with a large enough effect in the signal ratio, with a control signal flat, not every such curve was filed as active; inconclusive means small, poorly fitted or top-dose-only effect, or effect the other way, or a change in a side signal; inactive means no such curve, though single readings can be large or run the other way; the % refers to the signal ratio; further: potency means the concentration at half of the fitted maximal effect; on the % scale 0 is the no-effect control and ±100 the full control effect
Target sequence (Q9NR56 whole entry, looked up): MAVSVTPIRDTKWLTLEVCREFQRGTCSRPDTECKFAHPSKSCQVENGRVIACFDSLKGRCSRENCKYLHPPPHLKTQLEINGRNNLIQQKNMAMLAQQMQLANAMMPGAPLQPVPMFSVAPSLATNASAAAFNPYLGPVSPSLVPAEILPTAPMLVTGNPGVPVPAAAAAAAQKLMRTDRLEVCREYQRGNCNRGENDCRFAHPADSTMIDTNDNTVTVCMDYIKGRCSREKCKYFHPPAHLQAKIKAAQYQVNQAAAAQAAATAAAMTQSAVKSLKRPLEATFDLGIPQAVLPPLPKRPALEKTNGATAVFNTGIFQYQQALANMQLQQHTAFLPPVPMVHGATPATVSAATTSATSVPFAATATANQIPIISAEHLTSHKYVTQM
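Ratiometric TR-FRET (665 over 545 nm, excitation 340 nm) tracks disruption of MBNL1-His/biotin-(CUG)12 complex after 60 min at room temperature, with compounds at 92 nM to 58 uM final.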
MBNL1-CUG FRET – blocks human MBNL1 binding to CUG repeat RNA, TR-FRET validation; Potency, µM (highest dose often 57.6 µM), for inactives: at the top dose activity change, negative = inhibition, usual class: inhibitors; shares compounds with MBNL1 CUG block; TR-FRET MBNL1-His / biotin-(CUG)12 binding, 60 min; AID 493199; hit rate 50% among 140
MBNL1 AlphaScrn – MBNL1-CUG RNA binding inhibition, AlphaScreen validation; shares compounds with MBNL1 CUG block; AlphaScreen MBNL1-His / biotin-(CUG)12 binding; Potency, µM (top dose mostly 57.7 µM), for the others: at the top dose activity, negative = inhibition, actives largely listed as inhibitors; hit rate 30% among 140; AID 493205
ClpP inh valid – validation of B. subtilis ClpP protease hits (inhibitors); hit rate 40% among 470; shares compounds with ClpP mod; Potency, µM (top dose mostly 57.5 µM), without a hit: at the highest dose activity change, negative = inhibition, most hits filed as inhibitors; purified B. subtilis ClpP, FRET-FV substrate cleavage, 20 min; further: potency means the concentration at half of the fitted maximal effect; on the % scale 0 is the no-effect control and ±100 the full control effect; nearly all actives have a fitted effect of over 70% in size
The depositor's hits bear a star; ? = inconclusive; / = no result shown; [ ] = dose if it differs, or a comment. Compounds with a hit are over-represented: about 1.8% of the library has one in this group of screens. Unless noted, the call rests on the fitted dose curve; in most records, active means well fitted curve in the direction sought with a large enough effect; inconclusive means small, poorly fitted or top-dose-only effect, or another doubt; inactive means no such curve, though single readings can be large; an effect the other way counts as inactive or inconclusive.

SMILES | ClpP mod | AT treatment | TCR act | Mito fusion yeast | Glioma ERSR ind | MBNL1 CUG block | ClpP inh valid | others
CC(C)C1C(=O)N2CCC[C@H]2[C@]2(O)O[C@](NC(=O)[C@@H]3C=C4c5cccc6[nH]cc(c56)C[C@H]4N(C)C3)(C(C)C)C(=O)N12 (stereo partly specified) | / | / | / | / | -4% | / | /
Cc1cc(OCc2ccc([N+](=O)[O-])cc2)c2c3c(c(=O)oc2c1)CCCC3 | 0% | 0% | -1% | 1% | 0% | -3% | /
COC(=O)C[C@@](O)(CCC(C)(C)O)C(=O)O[C@@H]1C(OC)=C[C@]23CCCN2CCc2cc4c(cc2[C@@H]13)OCO4 | / | / | / | / | -9% | / | /
Cc1cc(OCc2nn[nH]n2)c2c3c(c(=O)oc2c1)CCCC3 | 6.3µM* | 7% | -20% | 4% | -4% | 5% | 27µM*
CC(O)C(C)OC(=O)[C@@H]1C[C@@H]2c3cccc4c3c(cn4C(C)C)C[C@H]2N(C)C1 (stereo partly specified) | / | / | / | / | -4% | / | / | MBNL1-CUG FRET=?;MBNL1 AlphaScrn=-44%
COc1ccccc1NC(=O)c1oc2ccccc2c1NC(=O)c1ccccc1C(F)(F)F | 206% | / | / | / | -3% | / | 31µM*
NC(=NCCc1ccc(I)cc1)SCCCc1cnc[nH]1 | / | / | / | / | -5% | / | /
CNC(=O)Oc1ccc(-c2cn3cc(Cl)ccc3n2)cc1 | 8.9µM* | 4% | 0%[46.1 µM] | 10% | -8% | 9% | ?
